About 83,000 compounds went through this panel and 20% of them were active in at least one assay; those are over-represented in the sample as a whole.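 Cells were grown in 96-well plates and exposed to the test compound at a single concentration for 48 hours; results are reported as percent growth, with values below 10 considered active.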 Active and inactive are the calls of the source.
What was measured:
Experiment in all cases: NCI-60 one-dose screen, 48 h (100 = growth as untreated, 0 = no growth, -100 = all killed)
Conditions in all cases: 10 µM unless noted
DU-145 prostate = system: DU-145 prostate
K-562 leukemia = system: K-562 leukemia
MALME-3M melanoma = system: MALME-3M melanoma
MDA-MB-231 breast = system: MDA-MB-231 breast
RXF 393 renal = system: RXF 393 renal
SF-268 CNS = system: SF-268 CNS
SF-295 CNS = system: SF-295 CNS
SF-539 CNS = system: SF-539 CNS
UACC-257 melanoma = system: UACC-257 melanoma
M14 melanoma = system: M14 melanoma

Measured: growth

CSc1nc(C)c(C(=O)CCN2CCN(c3ccccn3)CC2)s1
inactive: DU-145 prostate 102% | K-562 leukemia 93.6% | MALME-3M melanoma 102% | MDA-MB-231 breast 101% | RXF 393 renal 100% | SF-268 CNS 102% | SF-295 CNS 102% | SF-539 CNS 99% | UACC-257 melanoma 99.7% | M14 melanoma 99.9%

CC(C)c1ccc(C(=O)OC2CCCC2)cc1
inactive: DU-145 prostate 106% | K-562 leukemia 120% | MALME-3M melanoma 101% | MDA-MB-231 breast 103% | RXF 393 renal 118% | SF-268 CNS 95.1% | SF-295 CNS 106% | SF-539 CNS 108% | UACC-257 melanoma 125% | M14 melanoma 93.9%

CC/C(=C(/CC)c1ccc(O)cc1)c1ccc(O)cc1
inactive: DU-145 prostate 84.1% | K-562 leukemia 27.5% | MALME-3M melanoma 54.5% | MDA-MB-231 breast 58.7% | RXF 393 renal 65.1% | SF-268 CNS 63.9% | SF-295 CNS 43.9% | SF-539 CNS 68.3% | UACC-257 melanoma 68.9% | M14 melanoma 43.9%

O=C(C[P+](c1ccccc1)(c1ccccc1)c1ccccc1)c1ccccc1
inactive: DU-145 prostate 102% | K-562 leukemia 84% | MALME-3M melanoma 110% | MDA-MB-231 breast 84.5% | RXF 393 renal 107% | SF-268 CNS 94.6% | SF-295 CNS 87.4% | SF-539 CNS 104% | UACC-257 melanoma 101% | M14 melanoma 106%

CC(C)(C)c1ccc(O)c(Br)c1
inactive: DU-145 prostate 105% | K-562 leukemia 120% | MALME-3M melanoma 99.8% | MDA-MB-231 breast 104% | RXF 393 renal 91.2% | SF-268 CNS 95.5% | SF-295 CNS 95.8% | SF-539 CNS 102% | UACC-257 melanoma 111% | M14 melanoma 95.8%

COc1cc(/C=C/c2ccnc3ccccc23)cc(OC)c1OC
active: K-562 leukemia 8.29%
inactive: DU-145 prostate 64.4% | MALME-3M melanoma 40.3% | MDA-MB-231 breast 47.1% | RXF 393 renal 22.1% | SF-268 CNS 48.2% | SF-295 CNS 32.4% | SF-539 CNS 46.1% | UACC-257 melanoma 58.7% | M14 melanoma 13.3%

C=C(C(N)=O)C(N)C(=O)O (stereo not given)
inactive: DU-145 prostate 99.9% | K-562 leukemia 100% | MALME-3M melanoma 98% | MDA-MB-231 breast 108% | RXF 393 renal 111% | SF-268 CNS 106% | SF-295 CNS 112% | SF-539 CNS 110% | UACC-257 melanoma 112% | M14 melanoma 90.7%

COC1=CC(=O)c2c(O)c3c(c(O)c2C1=O)CC(C)(O)OC3 (stereo not given)
active: MALME-3M melanoma -96.6% | SF-295 CNS 5.39% | SF-539 CNS -2.19% | UACC-257 melanoma 5.54% | M14 melanoma -52.4%
inactive: DU-145 prostate 12.7% | K-562 leukemia 13.4% | MDA-MB-231 breast 28.3% | RXF 393 renal 11.1% | SF-268 CNS 18.3%

COc1ccc2c(c1)c(CC(=O)O)c(C)n2C(=O)c1ccc(Cl)cc1
inactive: DU-145 prostate 107% | K-562 leukemia 73.5% | MALME-3M melanoma 85.1% | MDA-MB-231 breast 102% | RXF 393 renal 109% | SF-268 CNS 109% | SF-295 CNS 68.6% | SF-539 CNS 114% | UACC-257 melanoma 109% | M14 melanoma 95.7%

C[C@@]1(CO)[C@H](O)CC[C@@]2(C)[C@H]1CC[C@H]1C[C@@H]3C[C@@]12CC[C@@]3(O)COC(=O)CN
active: DU-145 prostate 9.57% | RXF 393 renal 5.23% | SF-295 CNS 8.57% | SF-539 CNS -13.9%
inactive: K-562 leukemia 34.2% | MALME-3M melanoma 77.4% | MDA-MB-231 breast 92% | SF-268 CNS 50.5% | UACC-257 melanoma 21% | M14 melanoma 42.4%

CC1(C)CCCC2=C1C(=O)N(SC(Cl)(Cl)Cl)C2=O
inactive: DU-145 prostate 102% | K-562 leukemia 43.1% | MALME-3M melanoma 75.9% | MDA-MB-231 breast 95.9% | RXF 393 renal 90% | SF-268 CNS 103% | SF-295 CNS 84.5% | SF-539 CNS 95.9% | UACC-257 melanoma 97.2% | M14 melanoma 93.6%

NCCCN(CCCN)CCCNCc1c2ccccc2c(CNCCCN(CCCN)CCCN)c2ccccc12
inactive: DU-145 prostate 100% | K-562 leukemia 83.3% | MALME-3M melanoma 51.7% | MDA-MB-231 breast 102% | RXF 393 renal 98.4% | SF-268 CNS 88.7% | SF-295 CNS 100% | SF-539 CNS 91.8% | UACC-257 melanoma 93.2% | M14 melanoma 98.8%

CCN1/C(=C/C(C)=C/c2sc3ccc4ccccc4c3[n+]2CC)Sc2ccc3ccccc3c21
active: DU-145 prostate -100% | K-562 leukemia -23.7% | MALME-3M melanoma -87% | MDA-MB-231 breast -82.5% | RXF 393 renal -88.1% | SF-268 CNS -91.1% | SF-295 CNS -93% | SF-539 CNS -98.1% | UACC-257 melanoma -82.2% | M14 melanoma -79.8%

S=C=Nc1ccc(N2CCOCC2)cc1
inactive: DU-145 prostate 108% | K-562 leukemia 89.6% | MALME-3M melanoma 82.3% | MDA-MB-231 breast 97.3% | RXF 393 renal 72.2% | SF-268 CNS 99.9% | SF-295 CNS 84.8% | SF-539 CNS 89.5% | UACC-257 melanoma 88.7% | M14 melanoma 93%

CN(C)c1ccc(C(=C2C=CC(=[N+](C)C)C=C2)c2ccc(N(C)C)cc2)cc1
active: DU-145 prostate -91.8% | K-562 leukemia -10.4% | MALME-3M melanoma -81.4% | MDA-MB-231 breast -56.5% | RXF 393 renal -92.2% | SF-268 CNS -74.1% | SF-295 CNS -55.2% | SF-539 CNS -70.6% | UACC-257 melanoma -62.7% | M14 melanoma -80.2%

CC(C)(C)c1ccc(O)c(-c2ccccc2)c1
inactive: DU-145 prostate 115% | K-562 leukemia 105% | MALME-3M melanoma 130% | MDA-MB-231 breast 120% | RXF 393 renal 112% | SF-268 CNS 105% | SF-295 CNS 126% | SF-539 CNS 108% | UACC-257 melanoma 90.1% | M14 melanoma 121%

O=C(NNc1ccccc1)OCc1ccccc1
active: K-562 leukemia 3.91%
inactive: DU-145 prostate 69.1% | MALME-3M melanoma 121% | MDA-MB-231 breast 74.4% | RXF 393 renal 119% | SF-268 CNS 63% | SF-295 CNS 58% | SF-539 CNS 97.1% | UACC-257 melanoma 92.4% | M14 melanoma 17.6%

N#CC(=C1SCS1)[N+](=O)[O-]
inactive: K-562 leukemia 28.4% | MALME-3M melanoma 21.4% | MDA-MB-231 breast 16% | RXF 393 renal 12.2% | SF-268 CNS 34.9% | SF-295 CNS 35.9% | SF-539 CNS 11.5% | UACC-257 melanoma 35.3%
active: DU-145 prostate 2.38% | M14 melanoma -1.46%

S=c1[nH]c2cc(Cl)ccc2s1
inactive: DU-145 prostate 104% | K-562 leukemia 111% | MALME-3M melanoma 102% | MDA-MB-231 breast 99.9% | RXF 393 renal 121% | SF-268 CNS 94.2% | SF-295 CNS 103% | SF-539 CNS 100% | UACC-257 melanoma 108% | M14 melanoma 108%

O=C(Nc1cccc(C(F)(F)F)c1)Oc1ccc(Cl)c2cccnc12
inactive: DU-145 prostate 39.6% | K-562 leukemia 16.2% | MDA-MB-231 breast 22.7% | RXF 393 renal 68.6% | SF-268 CNS 15.1% | SF-539 CNS 50.9% | M14 melanoma 24.9%
active: MALME-3M melanoma -2.66% | SF-295 CNS 4.11% | UACC-257 melanoma -60%

O=C1C(=O)c2cc([N+](=O)[O-])ccc2-c2ccccc21
active: DU-145 prostate -99.2% | K-562 leukemia -9.39% | MALME-3M melanoma -82.7% | MDA-MB-231 breast -50.6% | RXF 393 renal -97.2% | SF-268 CNS -84.4% | SF-295 CNS -82.2% | SF-539 CNS -93% | UACC-257 melanoma -94.5% | M14 melanoma -90.2%

O=[N+]([O-])c1ccc2c(c1)Cc1ccccc1-2
inactive: DU-145 prostate 97.7% | K-562 leukemia 94.5% | MALME-3M melanoma 95.7% | MDA-MB-231 breast 102% | RXF 393 renal 109% | SF-268 CNS 95.9% | SF-295 CNS 100% | SF-539 CNS 100% | UACC-257 melanoma 97.2% | M14 melanoma 106%

S=C(SSC(=S)N1CCOCC1)N1CCOCC1
inactive: DU-145 prostate 109% | K-562 leukemia 56.2% | MALME-3M melanoma 101% | MDA-MB-231 breast 104% | RXF 393 renal 102% | SF-268 CNS 101% | SF-295 CNS 107% | SF-539 CNS 96.4% | UACC-257 melanoma 64% | M14 melanoma 55.5%

c1csc(-c2[nH]nc3c2CCc2ccccc2-3)c1
inactive: DU-145 prostate 103% | K-562 leukemia 114% | MALME-3M melanoma 79.3% | MDA-MB-231 breast 37.2% | RXF 393 renal 94.7% | SF-268 CNS 101% | SF-295 CNS 91.7% | SF-539 CNS 82.1% | UACC-257 melanoma 98.6% | M14 melanoma 107%

O=[N+]([O-])c1ccc(Oc2ccccc2Cl)c([N+](=O)[O-])c1
inactive: DU-145 prostate 89% | K-562 leukemia 17.4% | MALME-3M melanoma 85.5% | MDA-MB-231 breast 75.5% | RXF 393 renal 86.7% | SF-268 CNS 84.9% | SF-295 CNS 102% | SF-539 CNS 94.6% | UACC-257 melanoma 89.8% | M14 melanoma 86.2%

Cc1ccc(NC2=CC(=O)C(=O)c3ccccc32)cc1
active: DU-145 prostate -65.1% | MALME-3M melanoma -76.5% | SF-295 CNS -22.9% | SF-539 CNS -20.4% | UACC-257 melanoma -46.2% | M14 melanoma -63.5%
inactive: K-562 leukemia 16.4% | MDA-MB-231 breast 49% | RXF 393 renal 44.1% | SF-268 CNS 41%

CCCCCCCCCCCC1=NCCCN1CCCC
inactive: DU-145 prostate 103% | K-562 leukemia 80.3% | MALME-3M melanoma 106% | MDA-MB-231 breast 78.8% | RXF 393 renal 122% | SF-268 CNS 101% | SF-295 CNS 101% | SF-539 CNS 110% | UACC-257 melanoma 92.3% | M14 melanoma 100%

O=C(/C=C/C(Cl)(Cl)Cl)Nc1ccc(Cl)cc1
inactive: DU-145 prostate 97.7% | K-562 leukemia 65.7% | MALME-3M melanoma 121% | MDA-MB-231 breast 113% | RXF 393 renal 87% | SF-268 CNS 112% | SF-295 CNS 115% | SF-539 CNS 103% | UACC-257 melanoma 102% | M14 melanoma 105%
